GLD-1 TGE inh: GLD-1-TGE RNA interaction inhibition (C. elegans) | Q17339 | purified GLD-1 + fluorescein TGE RNA, fluorescence polarization | inhibition, % at 5.96 µM | 320,000 compounds, 0.44% hits | AID 2280;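 active = percent inhibition above a per-plate cutoff, the plate mean of test compounds plus 3 SD, cut at about 30% in these data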;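 note: 0% = DMSO wells with GLD-1 and probe and 100% = wells lacking GLD-1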
eLon inh: inhibitors of E. coli Lon protease; P0A9M0; purified E. coli Lon protease, fluorescence polarization; inhibition, % at 7.94 µM; 360,000 compounds, 0.42% hits; AID 602123; in the data active = inhibition above about 13%, passing the limit was not always enough;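 note: 0% = enzyme with probe and DMSO and 100% = no enzyme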
EBV gp42 block: blocks Epstein-Barr virus glycoprotein 42 binding | Q1HVG2 | Fluorescence polarization binding assay, mP read-out | inhibition, % (tested at 21.74 µM) | 220,000 compounds, 0.42% hits | AID 1085; in the data active = inhibition above about 50%
Target sequence (Q1HVG2 whole entry, looked up): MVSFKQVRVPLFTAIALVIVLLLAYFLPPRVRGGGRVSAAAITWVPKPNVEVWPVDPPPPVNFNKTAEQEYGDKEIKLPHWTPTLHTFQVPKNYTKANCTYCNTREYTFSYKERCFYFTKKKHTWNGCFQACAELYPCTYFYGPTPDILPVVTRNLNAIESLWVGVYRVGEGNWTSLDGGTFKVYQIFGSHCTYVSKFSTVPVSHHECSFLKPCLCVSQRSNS
MEX-5 binding: C. elegans MEX-5 TCR-2 RNA binding activity | Q9XUB2 | MEX-5/FITC-TCR2 RNA binding, fluorescence polarization; stronger effect = lower value | activity score (negative = inhibition of binding), % at 10 µM | 300,000 compounds, 0.38% hits | AID 1832;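 active = inhibition past about -25% in most replicates, and total fluorescence under double the plate's negative control median, limit read from the data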;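 note: 0% = DMSO and -100% = 5 µM competing unlabeled TCR2 RNA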
BCLXL inh: inhibitors of human Bcl-xL; Q07817; GST-Bcl-xL / FITC-Bim BH3 peptide fluorescence polarization; inhibition, % at 10.9 µM; 320,000 compounds, 0.7% hits;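 active = inhibition above the mean of all tested compounds plus 3 SD, cutoff set per campaign, cut at about 30% in these data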;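 note: 0% = DMSO wells and 100% = unlabeled Bim-BH3 peptide competitor; inhibitors lower millipolarization by displacing the labeled peptide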
MCL1 BIM primary: inhibitors of human MCL1 binding to BIM-BH3 peptide; 320,000 compounds, 0.68% hits; inhibition, % at 10.9 µM; Q07820; GST-MCL1 / FITC-Bim-BH3 fluorescence polarization; AID 2057;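 active = inhibition above the mean inhibition of all tested compounds plus 3 SD, set per campaign, cut at about 40% in these data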;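 note: 0% = DMSO wells and 100% = unlabeled Bim-BH3 peptide control; higher means more loss of mP so more displacement of Bim peptide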
Target sequence (Q07820 whole entry, looked up): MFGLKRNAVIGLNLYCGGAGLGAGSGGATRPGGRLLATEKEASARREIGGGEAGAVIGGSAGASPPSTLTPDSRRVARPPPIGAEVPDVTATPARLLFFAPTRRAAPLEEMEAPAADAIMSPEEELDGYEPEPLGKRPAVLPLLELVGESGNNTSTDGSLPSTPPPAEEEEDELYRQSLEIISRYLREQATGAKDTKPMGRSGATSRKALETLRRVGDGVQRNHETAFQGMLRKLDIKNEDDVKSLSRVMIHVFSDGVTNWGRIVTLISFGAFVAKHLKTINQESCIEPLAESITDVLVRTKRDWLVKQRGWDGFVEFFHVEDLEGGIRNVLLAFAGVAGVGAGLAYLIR
* = called active by the depositor; nt = no result given. A selection: hits, their analogues and other compounds. The true share with any hit is near 1.5%.

SMILES	GLD-1 TGE inh	eLon inh	EBV gp42 block	MEX-5 binding	BCLXL inh	MCL1 BIM primary
COCCC(=O)N1CCC(Oc2ccc(C(=O)N3CCC(N(C)C)C3)cc2)CC1 (configuration not stated)	7.2	-6.9	nt	0.2	2.4	2.9
COc1cccc(/C=C2\N=C(SC)SC2=O)c1OC	1.9	8.5	-18.6	-0.5	-1.1	2.3
CCC/C(C#Cc1ccc(N(C)C)cc1)=C1/c2ccccc2C(=O)N1c1ccccc1	118.9*	-163.1	nt	nt	nt	nt
O=C(Nc1ccccc1)c1nn(-c2cccc(C(F)(F)F)c2)ccc1=O	-0.1	-6.0	1.4	-1.0	6.8	5.5
Cc1ccc(/C=C2/Sc3ccc(C(=O)N4CCN(c5ccccn5)CC4)cc3NC2=O)cc1	-5.2	-36.6	nt	-60.6*	-5.6	-12.5
Cc1ccc(-n2nc3c(=O)n(CC(=O)NCCCc4ccccc4)nc(C)c3c2C)cc1	-3.0	1.9	nt	-1.1	-2.5	-6.1
O=C(CN1C(=O)COc2ccccc21)Nc1ccccc1F	6.5	2.5	nt	0.2	6.9	6.2
Nc1ncnc2c1ncn2[C@@H]1O[C@H](C(=O)N2CCN(Cc3ccccn3)CC2)[C@@H](O)[C@H]1O	nt	4.4	nt	nt	nt	nt
Cc1cnc(CNC(=O)c2ccc3oc(Cc4ccc(Cl)cc4)nc3c2)cn1	-2.7	-0.6	nt	2.8	-1.6	-0.4
O=C(c1cc(-c2ccc(Cl)cc2)on1)N1CCCCCC1	33.9*	-4.7	nt	-1.8	2.5	-3.4
Cc1noc(C)c1C(=O)OCC(=O)Nc1ccccc1SCC#N	-23.1	-30.4	nt	nt	-4.2	-30.0
Cc1cc2ccccc2n1CCNC(=O)C(C)Oc1ccccc1 (configuration not stated)	10.6	24.5*	1.5	-2.1	15.1	13.2
CCc1nc2c(OCc3cc(Cl)cc(Cl)c3)cccn2c1N(C)C(=O)c1ccc(C)cc1	nt	1.8	nt	nt	nt	nt
O=c1[nH]c(NCCO)c(N=Cc2ccccc2)c(=O)[nH]1	4.2	10.6	nt	-5.7	13.5	10.0
Fc1cc(F)c(F)c(SCn2cc(Br)cn2)c1F	nt	-10.2	nt	nt	nt	nt
CCc1nc2c(OCCOc3ccc(F)cc3)cccn2c1N(C)C(=O)C(C)C	nt	-3.0	nt	nt	nt	nt
CCn1c(C)c(C2=CCN(S(=O)(=O)c3ccccc3)CC2)c2ccccc21	32.2*	-3.3	-2.6	0.9	20.3	-1.1
O=C(OCn1nnc2ccccc2c1=O)c1ccc(F)c(S(=O)(=O)N2CCOCC2)c1	nt	-5.6	nt	nt	nt	nt
CCN(CC)C(=O)C1=C(C)N(Cc2ccccc2)C(=O)C(CC(=O)NCCN2CCOCC2)C1 (configuration not stated)	nt	-9.0	nt	nt	nt	nt
CC(C)(CCl)C(=O)Nc1ccc(OC(F)(F)F)cc1	5.8	-9.6	61.1*	3.2	2.4	5.0
CC(C)=C(NC(=O)c1ccccc1)C(=O)NCCc1nc2ccccc2[nH]1	2.4	-1.4	nt	-0.3	3.5	5.9
CC(NC(=O)CN1C(=O)NC2(CCCC2)C1=O)c1ccc(Cl)cc1Cl (configuration not stated)	4.3	-5.7	nt	nt	nt	nt
CSc1nnc(N2C(=O)C(O)=C(C(=O)c3ccco3)C2c2cccc(Cl)c2)s1 (configuration not stated)	37.3*	-13.4	nt	-26.0*	38.9*	32.6
CCNC(=O)C1(C)CCCN(C(=O)c2cc(C)n(C(C)(C)C)n2)C1 (configuration not stated)	nt	-3.6	nt	nt	nt	nt
CCN(CC)C(=O)CN1CCC(n2c(C)nc3cc(C(F)(F)F)ccc32)CC1	11.0	-14.3	8.9	-9.6	30.6*	34.1
SMILES	GLD-1 TGE inh	eLon inh	EBV gp42 block	MEX-5 binding	BCLXL inh	MCL1 BIM primary
Clc1ccc(OCc2nnc(-c3ccccc3Br)o2)c(Cl)c1	-0.1	-4.5	90.6*	2.1	5.6	5.7
COc1ccc(C2C(C(=O)c3ccco3)=C(O)C(=O)N2c2nnc(C)s2)cc1 (configuration not stated)	23.9	0.8	42.8	-5.8	25.8	32.0
N#Cc1c(-c2ccco2)cc(-c2ccccc2)[nH]c1=O	21.2	-7.5	-9.5	-7.1	34.3*	33.2
COc1ccc(S(=O)(=O)N2CCCCC2)cc1NC(=O)CCNC(=O)c1ccccc1Cl	8.1	-2.3	nt	nt	31.6*	27.7
CCc1ccc(/C=C2\Oc3c(ccc(O)c3CN3CCN(CCO)CC3)C2=O)cc1	7.5	-32.9	-5.0	-30.0*	51.2*	48.6*
CCSC1=N/C(=C\c2ccccc2)C(=O)N1	4.4	-6.3	-6.0	-39.9*	3.8	-0.5
CC(=O)c1cc2ccc(O)cc2oc1=O	25.1	1.3	32.5	-2.2	48.2*	37.3
COC(=O)/C(C#N)=C/c1c(Oc2cc(C)cc(C)c2)nc2c(C)cccn2c1=O	3.3	-0.1	-5.4	-41.0*	0.7	-3.3
O=C(O)CCC1c2cc3c4cc2OC2Oc5cc6c(cc51)C(CCC(=O)O)c1cc5c7cc1OC(O6)c1cc6cc(c1)Oc1cc(cc(C(=O)O)c1)Oc1cc8cc(c1)C(Oc1cc(c(cc1C5CCC(=O)O)C3CCC(=O)O)OC(O4)c1cc(cc(c1)Oc1cc(cc(C(=O)O)c1)O8)Oc1cc(cc(C(=O)O)c1)Oc1cc(cc2c1)Oc1cc(cc(C(=O)O)c1)O6)O7 (configuration not stated)	96.6*	nt	nt	-99.7*	12.0	42.2*
CCCNC(=O)C1(C)CCCN(C(=O)c2c(F)ccc(C)c2F)C1 (configuration not stated)	nt	5.6	nt	nt	nt	nt
c1ccc(-c2nn3c(Cn4nnc5ccccc54)nnc3s2)nc1	13.6	-0.4	20.5	-3.7	37.6*	48.0*
O=C(Nc1nccs1)C(c1ccccc1)N1CCCC1 (configuration not stated)	3.8	-2.5	65.4*	3.0	4.2	3.1
NC(=O)c1c(NC(=O)C2CCCO2)sc2c1CCC2 (configuration not stated)	1.4	-1.1	-1.3	0.2	-2.9	5.3
COc1ccc(COC(=O)Nc2cn(C)nc2C(F)(F)F)cc1	4.5	2.8	-1.1	-0.9	-1.9	-4.4
O=C1c2c(O)cccc2Cc2cccc(O)c21	20.9	14.6	nt	nt	30.8*	35.8
O=C1COc2ccccc2N1Cc1c(F)cccc1Cl	-2.2	-3.0	nt	2.4	47.4*	8.4
CCn1c(C)cc(/C=C2/NC(=O)N(c3ccccc3)C2=O)c1C	19.1	-7.6	-5.0	0.0	30.8*	39.5
O=[N+]([O-])/C(C(Cl)=C(Cl)Cl)=C(\Nc1ccc(F)cc1)n1cncn1	6.9	nt	-22.6	1.7	3.3	2.4
Cc1nnc(NC(=O)CSc2nnc(Cc3cccn3C)n2-c2ccccc2)s1	-6.2	-1.0	2.9	-0.2	1.3	-6.7
c1ccc2nc(N3CCCC3)c(N3CCCC3)nc2c1	22.2	-1.0	3.5	2.5	38.7*	44.4*
CCC(=S)/C=C1\Sc2ccc3ccccc3c2N1CCCS(=O)(=O)O	-4.1	nt	4.4	-68.1*	14.2	25.8

Screens from PubChem BioAssay.
